The source of these data is PubChem BioAssay AID1751 (National Center for Advancing Translational Sciences (NCATS), 2009).

Results filed as inconclusive are left out. A number with no mark means an inactive call. Activity calls are given as the source filed them. The call rests on the fitted dose curve; in most records, active means well fitted activation curve with a large enough effect; inconclusive means small, poorly fitted or top-dose-only effect; inactive means no such curve, though single readings can be large or run the other way.

Sequence of Pyruvate kinase PKM (Homo sapiens) (P14618 whole entry, looked up, canonical isoform): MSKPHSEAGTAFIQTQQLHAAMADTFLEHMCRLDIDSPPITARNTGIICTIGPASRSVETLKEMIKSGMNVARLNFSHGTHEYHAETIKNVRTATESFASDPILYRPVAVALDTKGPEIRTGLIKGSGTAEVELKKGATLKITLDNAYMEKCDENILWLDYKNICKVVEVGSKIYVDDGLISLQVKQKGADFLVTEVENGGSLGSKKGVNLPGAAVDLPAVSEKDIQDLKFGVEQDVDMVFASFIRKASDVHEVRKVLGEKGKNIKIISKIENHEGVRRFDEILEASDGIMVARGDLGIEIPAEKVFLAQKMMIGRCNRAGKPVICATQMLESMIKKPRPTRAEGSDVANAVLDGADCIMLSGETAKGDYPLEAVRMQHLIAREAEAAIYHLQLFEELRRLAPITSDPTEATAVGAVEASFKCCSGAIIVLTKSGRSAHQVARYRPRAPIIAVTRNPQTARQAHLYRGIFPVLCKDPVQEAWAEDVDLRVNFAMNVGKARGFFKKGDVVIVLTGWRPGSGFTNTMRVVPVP

The target in the assay is Pyruvate kinase PKM (Homo sapiens) (UniProt P14618). Put plainly: Confirmation Concentration-Response Assay for Activators of Human Muscle isoform 2 Pyruvate Kinase. The settings on record: purified hPK-M2, Kinase-Glo ATP luminescence, 1 h; series mostly up to 57.5 µM; activation (negative = inhibition): at the top concentration. The text has this:
NIH Chemical Genomics Center [NCGC] Matthew G. Vander Heiden, M.D., Ph.D. [Harvard Medical School, 77 Avenue Louis Pasteur, Boston, MA 02115] MLPCN Grant: 1 R03 MH085679-01 NCGC Assay Overview: Human pyruvate kinase muscle 2 (hPK-M2) enzyme was supplied as a highly purified (>95% pure) preparation from Harvard Medical School and assayed for its ability to generate ATP from ADP using phosphoenolpyruvate (PEP) as a substrate. ATP generation was detected in a coupled reaction by luciferase-mediated luminescence, an ATP-dependent process. Pyruvate kinase substrates, PEP and ADP, were present in the assay at Km and approximately 10-fold below Km respectively. The enzyme was assayed at an intermediate level of activity to screen for both inhibitors and activators.
NCGC Assay Protocol Summary: Three uL of substrate mix (at r.t.) in assay buffer (50 mM Imidazole pH7.2, 50 mM KCl, 7 mM MgCl2, 0.01% Tween 20, 0.05% BSA) was dispensed into white solid bottom 1,536 well microtiter plates so that the final concentrations of substrates in the assay were 0.1 mM ADP and 0.5 mM PEP. 23 nL of compound were delivered by a pin tool and 1 uL of enzyme mix (final concentration of 0.1 nM) in assay buffer (4 degree Celsius) was added. Plates were incubated at room temperature for 1 hour. Two uL of detection mix (Kinase-Glo, Promega; at 4 degree Celsius protected from light) was added and luminescence read by a ViewLux (Perkin Elmer) at 1 second exposure/plate. Data were normalized to the uninhibited (column 3) and AC100 inhibition (no enzyme in column 2). To monitor activation, the first column contained a titration of the activator, NCGC00031955-03 (16-point 1:2 dilutions in duplicate starting at 57 uM) and the first 16 rows of column 4 contained 57 uM of NCGC00031955-03.
(In Kinase-Glo more light means more ATP remaining.)
`O=S(=O)(c1ccc2c(c1)OCCO2)N1CCN(S(=O)(=O)c2ccc3c(c2)OCCO3)CC1`: the Potency is 179 nM (active).

In the case of `Cn1c2cc(CO)sc2c2cnn(Cc3ccccc3F)c(=O)c21`, the Potency is 28.4 nM (active).

Take `O=S(=O)(c1cccc(F)c1)N1CCN(S(=O)(=O)c2ccc3c(c2)OCCO3)CC1`: the Potency is 284 nM (active).

As for `COc1ccc2c(c1)CCc1c(C(=O)NC3CCCCC3)noc1-2`, the “activation (negative = inhibition)” value is -41.1%.

Consider `O=S(=O)(c1ccc(Cl)cc1)N1CCN(S(=O)(=O)c2ccc3c(c2)OCCO3)CC1`, for which the Potency was 56.6 nM (active).

On to `O=S(=O)(c1ccc2c(c1)OCCO2)N1CCN(S(=O)(=O)c2ccccn2)CC1`, for which the Potency was 505 nM (active).

Regarding `Cc1cc2c(s1)c1cnn(Cc3ccc(F)cc3)c(=O)c1n2C`, the Potency is 25.3 nM (active).

Turning to `Cc1cc2c(s1)c1cnn(Cc3ccccc3F)c(=O)c1n2C(C)C`, the “activation (negative = inhibition)” value was 11.2%.

In the case of `Cn1ccc2cc(S(=O)(=O)N3CCN(S(=O)(=O)c4c(F)cccc4F)CC3)ccc21`, the Potency was 318 nM (active).

Regarding `Cc1cc2c(s1)c1cnn(Cc3ccc(C(C)C)cc3)c(=O)c1n2C`, the Potency was 63.5 nM (active).

`COc1ccc(Cn2ncc3c4sc(C)cc4n(C)c3c2=O)cc1F`: the Potency was 127 nM (active).

As for `O=C(CN1C(=O)N/C(=C\c2cccn2-c2cccc(C(=O)O)c2)C1=O)Nc1ccccc1F`, the “activation (negative = inhibition)” value is 22%.

For `CCN1CCc2c(sc(NC(=S)NC(=O)c3ccccc3)c2C#N)C1`, the “activation (negative = inhibition)” value is -9.17%.

For `Cc1ccc(S(=O)(=O)N2CCCN(S(=O)(=O)c3ccc4c(c3)OCCO4)CC2)cc1`, the Potency was 398 nM (active).

As for `O=S(=O)(NCCCCCNS(=O)(=O)c1c(F)cccc1F)c1ccc2c(c1)OCCO2`, the Potency is 2010 nM (active).

For the molecule `Cc1cc2c(s1)c1cnn(Cc3ccccc3Cl)c(=O)c1n2C`, the Potency is 113 nM (active).

Consider `C[C@@H]1CN(S(=O)(=O)c2c(F)cccc2F)CCN1S(=O)(=O)c1ccc2c(c1)OCCO2`, for which the Potency was 1790 nM (active).

Turning to `O=C1CN(S(=O)(=O)c2c(F)cccc2F)CCN1S(=O)(=O)c1ccc2c(c1)OCCO2`, the Potency was 89.7 nM (active).

Consider `COc1ccc(S(=O)(=O)N2CCN(S(=O)(=O)c3ccc4c(c3)OCCO4)CC2)cc1`, for which the Potency was 80 nM (active).

Regarding `Nc1cccc(-c2cn3cc(C(F)(F)F)cc(Cl)c3n2)c1`, the “activation (negative = inhibition)” value is -66.6%.

Consider `CCc1cc2c(s1)c1cnn(Cc3ccccc3F)c(=O)c1n2C`, for which the Potency was 63.5 nM (active).

For `CC(O)c1cc2c(s1)c1cnn(Cc3ccccc3F)c(=O)c1n2C` (stereo not given), the Potency is 113 nM (active).

As to `Cn1c2ccsc2c2cnn(Cc3ccccc3F)c(=O)c21`, the Potency was 318 nM (active).

For `O=S(=O)(NCCCNS(=O)(=O)c1c(F)cccc1F)c1ccc2c(c1)OCCO2`, the Potency was 2840 nM (active).

As to `COC(=O)CSC1=NS(=O)(=O)c2ccccc21`, the “activation (negative = inhibition)” value is -29.2%.

`Cc1cc2c(s1)c1cnn(Cc3ccccc3F)c(=O)c1n2C`: the Potency was 40.1 nM (active).

Turning to `O=S(=O)(c1ccc2c(c1)OCCO2)N1CCN(S(=O)(=O)c2ccc(F)cc2F)CC1`, the Potency is 63.5 nM (active).

In the case of `Cc1cc2c(s1)c1cnn(Cc3ccc(Cl)cc3)c(=O)c1n2C`, the Potency was 201 nM (active).

Take `COc1ccc(S(=O)(=O)N2CCN(S(=O)(=O)c3ccc(OC)cc3)CC2)cc1`: the Potency was 142 nM (active).

Take `O=S(=O)(NC1CCN(S(=O)(=O)c2ccc3c(c2)OCCO3)CC1)c1c(F)cccc1F`: the Potency is 2530 nM (active).

Regarding `O=S(=O)(NCCNS(=O)(=O)c1c(F)cccc1F)c1ccc2c(c1)OCCO2`, the Potency was 20100 nM (active).

As to `C[C@H]1CN(S(=O)(=O)c2c(F)cccc2F)CCN1S(=O)(=O)c1ccc2c(c1)OCCO2`, the Potency was 3570 nM (active).

For the molecule `Cc1ccc(NS(=O)(=O)c2ccc3c(c2)CCC(=O)N3)cc1C`, the Potency is 163 nM (active).

Turning to `Cc1cc2c(s1)c1cnn(Cc3cccc(Cn4ncc5c6sc(C)cc6n(C)c5c4=O)c3F)c(=O)c1n2C`, the Potency was 16000 nM (active).

Take `CCCc1cc(F)c(S(=O)(=O)N2CCN(S(=O)(=O)c3ccc4c(c3)OCCO4)CC2)cc1F`: the Potency is 800 nM (active).

Take `O=S(=O)(c1ccc2c(c1)OCCO2)N1CCN(S(=O)(=O)c2cccc[n+]2[O-])CC1`: the Potency is 8970 nM (active).

`O=S(=O)(NCCCCNS(=O)(=O)c1c(F)cccc1F)c1ccc2c(c1)OCCO2`: the Potency is 5050 nM (active).

Take `CC(=O)Nc1cc2c(s1)c1cnn(Cc3ccccc3F)c(=O)c1n2C`: the Potency was 17900 nM (active).

As to `COc1ccc(S(=O)(=O)N2CCN(S(=O)(=O)c3c(F)cccc3F)CC2)cc1`, the Potency was 56.6 nM (active).

As for `Cc1cc2c(s1)c1cnn(Cc3cccc(F)c3)c(=O)c1n2C`, the Potency is 101 nM (active).
